Active and inactive are the calls of the source.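 How the source made its calls, unless noted: active means inhibition above 20% together with a positive visual image hit; inconclusive means visual image hit but inhibition not above 20%; inactive means no visual image hit.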

Test [1] is described as follows: inhibitors of TNFa-induced NFkB p65 translocation, primary screen, imaging, HUVEC, MLSMR starter and 10KST1 sets (AID 438).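 Further: compound added about 3h40 before a 20 min TNFalpha stimulation.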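 On inhibition: signal is the nuclear over cytoplasmic p65 intensity ratio per well.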 The note with it: HUVEC TNFa-induced p65 nuclear translocation; cell count: measured here: nuclei count (cytotoxicity indicator), at 2.08 µM; inhibition: at 2 µM, stronger effect = higher value, 0% TNFa-plus-vehicle, 100% no-TNFa wells.
Test [2] in a line: inhibitors of mutant huntingtin aggregation, primary screen, imaging, exon1htt(103Q)mCFP cells, high-content imaging (AID 483;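 active means visual image review flags a hit and inhibition of aggregation exceeds 20%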;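 further: compound exposure lasted 3 days before fixation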;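 on nuclei count: percent of the per-plate median nuclei count of sample wells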). To be noted: exon1htt(103Q)mCFP cell line, aggregate imaging, at 2 µM; inhibition of aggregation: stronger effect = higher value; nuclei count: measured here: cell count, toxicity.
The nature of test [3]: inhibitors of E-selectin induction by TNFa, primary screen, imaging, HUVEC, immunofluorescence, MLSMR starter and 10KST1 sets (AID 487;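 active means visually confirmed hit in the image check and inhibition above 20%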;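 on inhibition: signal is fraction of cell area covered by stained E-selectin grains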;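 on nuclei count: 100% = median nuclei count of all wells on the same plate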). The note with it: HUVEC TNFalpha-induced E-selectin immunofluorescence imaging, at 2 µM; inhibition: stronger effect = higher value; nuclei count: measured here: cell number, toxicity.
Test [4] deals with Voltage-gated potassium channel subunit beta-2 (Rattus norvegicus) (UniProt P62483). As to the kind of experiment: KvBeta enzyme negative modulators, primary screen, biochemical, NADPH fluorescence (AID 622;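 active means fluorescence slope higher than the sample average by over 3 SD, cut at about -0.22 in these data, passing the limit was not always enough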;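 further: slope of raw intensity against log time taken from 70 to 1610 s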). The note with it: recombinant KvBeta, 4-cyanobenzaldehyde reduction, at 10 µM, stronger effect = higher value.
Test [5] shares this target. Briefly: KvBeta positive modulators, primary screen, biochemical, NADPH fluorescence (AID 623;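 active means NADPH fluorescence slope more negative than the mean of all samples by about 3 SD, 99.7% confidence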;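 further: fluorescence intensity change per second fitted from 20 to 320 s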). The note with it: Recombinant KvBeta, NADPH fluorescence decrease slope, 10 min; at 10 µM; stronger effect = lower value.
Test [6] addresses Alpha-2C adrenergic receptor (Homo sapiens) (UniProt P18825). Briefly: modulators of alpha2C/GIRK thallium flux, primary screen, cell-based, HEK293 alpha2C/GIRK1/2 (AID 624;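 active means fluorescence slope after compound addition differing from the mean of all screened samples at 99.7% confidence, in either direction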;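 further: slope of fluorescence ratio to pre-addition baseline per second over 15 to 24 s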). To be noted: thallium flux BTC fluorescence, at 10 µM, actives lie on both sides.
Test [7] is described as follows: inhibitors of Sendai virus-induced IRF3 signaling, primary screen, TLR/RLR signaling modifier project, cell-based, Sendai virus stimulus, luciferase, 10K MLSCN set (AID 602276;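 active means inhibition at or above 50% at 10 µM; inactive means inhibition below 50%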;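 further: firefly luciferase from ISG56 promoter only with Renilla not read in this screen; 0% = Sendai virus plus DMSO and 100% = medium plus DMSO without virus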). The note with it: HEK293 RL24 IRF3 luciferase reporter, at 10 µM, stronger effect = higher value. (A reporter such as luciferase makes a cellular process visible.)
The nature of test [8]: inhibitors of poly I:C-induced TLR3 signaling, primary screen, cell-based, poly I:C stimulus, luciferase, 10K MLSCN set (AID 602277;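 active means inhibition of the reporter signal at or above 50%; inactive means inhibition below 50%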). To be noted: HEK293-TLR3 RL24 IRF3 luciferase reporter, at 10 µM, stronger effect = higher value.

Sequence of Voltage-gated potassium channel subunit beta-2 (Rattus norvegicus) (P62483 whole entry, looked up): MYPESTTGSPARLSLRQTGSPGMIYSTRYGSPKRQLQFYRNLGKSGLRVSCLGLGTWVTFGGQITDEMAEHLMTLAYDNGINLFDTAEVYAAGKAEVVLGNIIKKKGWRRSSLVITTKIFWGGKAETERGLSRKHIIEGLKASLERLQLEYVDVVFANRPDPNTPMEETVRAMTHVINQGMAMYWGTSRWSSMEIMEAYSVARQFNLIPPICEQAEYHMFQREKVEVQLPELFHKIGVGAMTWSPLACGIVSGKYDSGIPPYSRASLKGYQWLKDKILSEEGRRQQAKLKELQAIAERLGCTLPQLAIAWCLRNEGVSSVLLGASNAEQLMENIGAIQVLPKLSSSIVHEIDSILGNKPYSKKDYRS
Sequence of Alpha-2C adrenergic receptor (Homo sapiens) (P18825 whole entry, looked up): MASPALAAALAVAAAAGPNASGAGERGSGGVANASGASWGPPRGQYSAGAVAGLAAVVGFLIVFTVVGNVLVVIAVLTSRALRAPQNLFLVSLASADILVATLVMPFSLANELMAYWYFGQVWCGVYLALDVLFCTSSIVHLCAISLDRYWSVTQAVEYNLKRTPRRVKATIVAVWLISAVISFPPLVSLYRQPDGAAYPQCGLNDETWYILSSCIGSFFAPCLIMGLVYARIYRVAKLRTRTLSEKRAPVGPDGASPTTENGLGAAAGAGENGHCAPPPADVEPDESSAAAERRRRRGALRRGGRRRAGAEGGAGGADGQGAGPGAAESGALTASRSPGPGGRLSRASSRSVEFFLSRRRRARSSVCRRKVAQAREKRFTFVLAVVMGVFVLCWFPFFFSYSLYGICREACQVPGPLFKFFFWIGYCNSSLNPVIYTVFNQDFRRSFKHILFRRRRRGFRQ

As for `COc1ccccc1NC(=O)c1ccc(COc2ccccc2OC)o1`, in test [1], the cell count was determined as 596. The inhibition – broadly, the change of the read-out against control, counted positive when it falls – in test [1] was -15.7% (inactive); in test [3] it was -77.6% (inactive); in test [7], 12.4% (inactive); in test [8] it was 4.47% (inactive). Besides, the inhibition of aggregation in test [2] was -20% (inactive). For the same compound, the figures for the nuclei count in test [2] and in test [3] were 132% and 107%, respectively. The fluorescence slope in test [4] was -0.605 (inactive). Further, the NADPH fluorescence slope in test [5] was 2.4e-05 (inactive). Moreover, in test [6], the slope was 0.00349 (inactive).
Regarding `COCC(=O)N(C)c1nnc(-c2ccccn2)s1`, in test [1], the cell count was 433. Further, the inhibition in test [1] is 1.4% (inactive); in test [3] it was -12.1% (inactive); in test [7] it was -7.53% (inactive); in test [8], -17.6% (inactive). Further, the inhibition of aggregation in test [2] is 16.5% (inactive). Also, the nuclei count in test [2] amounted to 84.4%; in test [3], 107%. The fluorescence slope in test [4] was -0.167 (inactive). Besides, in test [5], the NADPH fluorescence slope was -1.3e-05 (inactive). Moreover, the slope in test [6] is 0.0059 (inactive).
`Cc1ccc(-n2c3c(cc(C(=O)NC4CCSC4=O)c2=O)C(=O)CC(C)(C)C3)cc1` (stereo not drawn): the cell count in test [1] came to 294. Also, the inhibition is 7.2% (inactive) in test [1], -48.3% (inactive) in test [3], -0.246% (inactive) in test [7] and 38.6% (inactive) in test [8]. In test [2], the inhibition of aggregation is 7% (inactive). Besides, the nuclei count in test [2] came out at 100%; in test [3], 97.9%. Further, the fluorescence slope in test [4] is -0.458 (inactive). In test [5], the NADPH fluorescence slope is -8.6e-06 (inactive). Also, the slope in test [6] was 0.00353 (inactive).
`CC(C)C[C@H](NC(=O)Nc1cccc(C(F)(F)F)c1)C(=O)O`: in test [1], the cell count is 393. Moreover, the inhibition in test [1] was -9.8% (inactive); in test [3] it was -25.5% (inactive); in test [7] it was -1.3% (inactive); in test [8] it was 6.75% (inactive). For the same compound, the inhibition of aggregation in test [2] is 9.1% (inactive). Further, the nuclei count came out at 70.6% in test [2] and 97.8% in test [3]. Besides, in test [4], the fluorescence slope was -0.493 (inactive). Further, the NADPH fluorescence slope in test [5] is 4.1e-05 (inactive). The slope in test [6] was 0.00499 (inactive).
`COC(=O)c1ccc(CSc2nc3c(cnn3-c3ccc(F)cc3)c(=O)[nH]2)o1`: the cell count in test [1] was 653. The inhibition in test [1] is -12.7% (inactive); in test [3], -44.8% (inactive); in test [7] it was -5.97% (inactive); in test [8], 18.8% (inactive). Also, the inhibition of aggregation in test [2] is -1.4% (inactive). The nuclei count in test [2] is 106%; in test [3], 113%. In test [4], the fluorescence slope was -0.545 (inactive). Further, the NADPH fluorescence slope in test [5] is 5.2e-05 (inactive). In test [6], the slope was 0.00536 (inactive).
`CC(=O)N1CCN(c2ccc(N=Cc3c(O)n(Cc4ccccc4)c(=O)[nH]c3=O)cc2)CC1`: the cell count in test [1] is 344. Also, the inhibition was 6.8% (inactive) in test [1], -9.7% (inactive) in test [3], 14.1% (inactive) in test [7] and 22.9% (inactive) in test [8]. In test [2], the inhibition of aggregation was -13.5% (inactive). The nuclei count in test [2] is 102%; in test [3] it was 105%. Further, in test [4], the fluorescence slope was -0.525 (inactive). Moreover, in test [5], the NADPH fluorescence slope is 1.9e-05 (inactive). Besides, in test [6], the slope is 0.00469 (inactive).
With `COc1cccc(C2CC(c3ccc(C)cc3)n3nc(N)nc3N2)c1` (stereo not drawn), the cell count in test [1] was determined as 510. Further, the inhibition in test [1] was -0.9% (inactive); in test [3] it was -34.1% (inactive); in test [7], 9.08% (inactive); in test [8], 24.7% (inactive). The inhibition of aggregation in test [2] is -5.2% (inactive). For the same compound, the nuclei count in test [2] and in test [3] was 106% each time. Besides, in test [4], the fluorescence slope is -0.615 (inactive). Besides, the NADPH fluorescence slope in test [5] is -2.8e-06 (inactive). In test [6], the slope is 0.00794 (inactive).
Take `CC(=O)N1CCN(c2ccc(S(=O)(=O)N3CCCCC3)cn2)CC1`: the cell count in test [1] turned out to be 719. The inhibition in test [1] was 0.8% (inactive); in test [3], -6.8% (inactive); in test [7] it was 6.79% (inactive); in test [8] it was 8.53% (inactive). The inhibition of aggregation in test [2] is 4.2% (inactive). Also, the nuclei count was 101% in test [2] and 132% in test [3]. Also, the fluorescence slope in test [4] is -0.591 (inactive). In addition, in test [5], the NADPH fluorescence slope is 1.1e-05 (inactive). Moreover, the slope in test [6] is 0.00522 (inactive).

These data come from PubChem BioAssay.
